Assay outcomes as filed in PubChem.
IMPase cell inh = membrane-permeable compound that blocks inositol monophosphatase. CHO-M1 cells, IP1 accumulation, HTRF TR-FRET ratio. P97697. 120,000 tested, under 10 active. inhibition (IP1 accumulation), % at 46.1 µM; active = well fitted curve in the direction sought with a large enough effect in the signal ratio, not every such curve was filed as active; inconclusive = small, poorly fitted or top-dose-only effect, or a change in a side signal; inactive = no such curve, though single readings can be large or run the other way; the % refers to the signal ratio;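 also: cells stimulated with carbachol in lithium chloride buffer; plate controls were DMSO basal wells for no effect and reference inhibitor wells for full effect; higher means more IMPase inhibition seen as more IP1 and lower FRET ratio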
Target sequence (P97697 whole entry, looked up): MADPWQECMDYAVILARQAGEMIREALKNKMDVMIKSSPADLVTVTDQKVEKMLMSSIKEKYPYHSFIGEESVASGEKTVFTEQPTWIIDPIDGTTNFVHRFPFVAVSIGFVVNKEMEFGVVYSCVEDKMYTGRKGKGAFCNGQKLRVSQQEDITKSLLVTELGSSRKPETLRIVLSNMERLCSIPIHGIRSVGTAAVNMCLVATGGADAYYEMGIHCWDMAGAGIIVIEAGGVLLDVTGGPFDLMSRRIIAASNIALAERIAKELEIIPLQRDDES
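CHO-M1 cells (CHO stably expressing M1 receptor), compound up to 46 uM final, stimulated with carbachol (50 uM as added) in buffer with 50mM LiCl, pH 7.4, 30 min at 37C. Cytosolic IP1 read by TR-FRET; AC50 from Hill fits.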
HttQ103 aggreg = reduces HttQ103-GFP aggregates in PC12 cells. PC12 HttQ103-GFP aggregates, Acumen cytometry, 40 h. Potency, µM (series often up to 46.1 µM), without a hit: at the top dose activity change, negative = inhibition, hits mostly inhibitors. 220,000 compounds, 1.1% hits; also: potency is read from the fitted curve at half-maximal effect; % is scaled to controls: 0 for no effect and ±100 for the full control effect; nearly all actives have a fitted effect of over 60% in size
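Read-out: GFP aggregate count by laser scanning cytometer (488 nm excitation, 500-530 nm emission, 1–25 µm objects >6 SD above background). Cells: PC12, inducible HTTex1-Q103-GFP, 100 nM tebufenozide; compounds titrated.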
HPGD block = blocks human HPGD enzyme activity; 150,000 compounds, 4.3% hits; P15428; purified HPGD, NADH fluorescence kinetic, PGE2 substrate; Potency, µM, without a hit: at the highest dose activity change, negative = inhibition, most hits filed as inhibitors; active = well fitted inhibition curve with a large enough effect, not every such curve was filed as active; inconclusive = small, poorly fitted or top-dose-only effect, or another doubt; inactive = no such curve, though single readings can be large or run the other way; also: potency is read from the fitted curve at half-maximal effect; % is scaled to controls: 0 for no effect and ±100 for the full control effect
Target sequence (P15428 whole entry, looked up): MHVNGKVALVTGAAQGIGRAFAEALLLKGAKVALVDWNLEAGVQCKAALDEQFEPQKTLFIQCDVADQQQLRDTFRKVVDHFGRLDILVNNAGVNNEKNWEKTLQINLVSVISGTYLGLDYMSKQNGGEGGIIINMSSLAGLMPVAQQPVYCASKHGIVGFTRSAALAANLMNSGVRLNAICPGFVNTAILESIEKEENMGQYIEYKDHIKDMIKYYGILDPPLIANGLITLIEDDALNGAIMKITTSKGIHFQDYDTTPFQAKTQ
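20 nM HPGD preincubated 15 min at room temperature with compound in 50 mM Tris-HCl pH 8, 0.01% Tween 20. Started with 1 mM NAD+ and 30 uM prostaglandin E2; NADH fluorescence (360/450 nm) read 5 times over 30-s intervals, last minus first.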
ALDH1A1 inh = inhibitors of human aldehyde dehydrogenase 1A1; P00352; Purified ALDH1A1, NADH fluorescence, propionaldehyde substrate; Potency, µM (top dose mostly 75.3 µM), inactives show top-dose activity, negative = inhibition, hits mostly inhibitors; 220,000 compounds, 7.3% hits; AID 1030; active = well fitted inhibition curve with a large enough effect, not every such curve was filed as active; inconclusive = small, poorly fitted or top-dose-only effect, or another doubt; inactive = no such curve, though single readings can be large or run the other way;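 also: potency is read from the fitted curve at half-maximal effect; plate controls were no enzyme wells and a reference inhibitor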
HTT ATP protect = protects HTT-Q103 PC12 cells, measured by ATP; PC12 HTT-Q103 induced, cytoprotection, ATP luminescence, 40 h; Potency, µM (titrated, usually from 56.4 µM), for the others: cytoprotection (ATP increase), actives largely listed as activators; 230,000 compounds, 0.14% hits; also: potency is read from the fitted curve at half-maximal effect; % of control where 0% means no effect; nearly all actives have a fitted effect of over 45% in size
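PC12 cells stably carrying ecdysone-inducible Htt exon 1 (Q103)–GFP were induced with 100 nM tebufenozide (final) alongside library compounds in a dose series. Cytoprotection was scored as retained ATP by ATPlite luminescence.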
IMPase Li cell = membrane-permeable IMPase blocker, potentiated with lithium; CHO-M1 cells, IP1 TR-FRET (IP-One), carbachol + lithium; Potency, µM (top dose mostly 59.4 µM), for the others: at the top dose activity, negative = IMPase inhibition, usual class: inhibitors; 210,000 compounds, 0.35% hits;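 also: IP1 builds up when IMPase is blocked and the TR-FRET signal falls; potency is read from the fitted curve at half-maximal effect; plate controls were basal vehicle for no effect and high inhibitor control for full effect; nearly all actives have a fitted effect of over 50% in size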
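CHO cells stably expressing M1 receptor (2000/well, cultured 16–30 h) treated 30 min at 37C with compound plus low lithium. Cytosolic IP1 by TR-FRET (665/620 ratio and 620 channel) after 10 min lysis; AC50 by Hill fit.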
Active calls of the source: *; ? = inconclusive; nt = no result shown; [ ] = dose if it differs, or a comment. Shown are actives, neighbours in structure and some others; about 9.4% of the full set was active somewhere. Unless noted, calls follow the shape of the dose curve; as a rule, active = well fitted curve in the direction sought with a large enough effect; inconclusive = small, poorly fitted or top-dose-only effect, or another doubt; inactive = no such curve, though single readings can be large; an effect the other way counts as inactive or inconclusive.

SMILES	IMPase cell inh	HttQ103 aggreg	HPGD block	ALDH1A1 inh	HTT ATP protect	IMPase Li cell
CCCN=C1NC(=O)C(CC(=O)NCCc2ccccc2)S1 (stereo not drawn)	nt	-5%	nt	28µM*	-3%[10 µM]	0%
Cc1oc(-c2cc(F)ccc2F)nc1CN1CCN(c2ncnc3ccccc23)CC1	nt	5%[9.22 µM]	nt	7.9µM*	32%[10 µM]	13%
O=S(=O)(c1ccccc1)N1CCC2(CC1)CN(c1ccccc1)C2	nt	nt	-8%	14µM*	?	-5%
CCCOC(=O)c1cccc(Nc2nc(C(=O)OCC)nc3ccccc23)c1	0	nt	nt	nt	nt	nt
CCn1nnnc1-c1ccc(OC)c(S(=O)(=O)Nc2ccc(C(=O)OC)cc2)c1	25	3%	-8%	7.1µM*	-3%[0.074 µM]	20%[38.3 µM]
CC(C)(C)CC(C)(C)NCC(=O)Nc1c2c(nc3ccccc13)CCC2	nt	4%[9.22 µM]	nt	9.5µM*	10%[10 µM]	29%
CCOC(=O)c1cccc(S(=O)(=O)N2CCOCC2)c1	nt	9%[9.22 µM]	nt	-1%	8%[10 µM]	-5%
CC1NC(=O)NC1CCCCCC(=O)NCCc1ccccc1 (stereo not drawn)	-3	6%	25µM*	?	0%	19%[38.3 µM]
COC(=O)Nc1ccc(S(=O)(=O)N2CCCCC2)cc1	4	-20%	-4%	6%	-15%	-3%[38.3 µM]
COc1ccc(CCNc2nnc(Sc3nnnn3-c3ccccc3)s2)cc1OC	9	?	-7%	18µM*	-82%[10 µM]	9%
CN1/C(=C\C(=S)NC(=O)c2ccccc2Cl)C(C)(C)c2ccccc21	nt	-17%	-14%	?	20%[10 µM]	8%
O=C1CCCN1CCCNCC(=O)N1c2ccccc2Sc2ccccc21	22	0%	1%	35µM*	12%	66%[38.3 µM]
O=C(c1cccc(Br)c1)N1CCN(C(=O)N2CCCCC2)CC1	9	-15%	-1%	?	1%[0.074 µM]	-2%
COCCN1C(=O)N[C@@H](CCc2ccccc2)C(C(=O)OC)=C1C	nt	nt	-6%	-6%	-2%	13%
CCCCC[C@H](O)/C=C/C=C\CCCCCCCC(=O)O	nt	nt	-3%	5%	16%	-3%
O=C(c1ccco1)N1N=C(C2CCCCC2)CC1(O)C(F)(F)F (stereo not drawn)	nt	?	nt	6.3µM*	-44%[10 µM]	4%
CC[C@]1(O)C[C@H]2CN(CCc3c([nH]c4ccccc34)[C@](C(=O)OC)(c3cc4c(cc3OC)N(C)[C@@H]3[C@](O)(C(=O)OC)[C@H](OC(C)=O)[C@]5(CC)C=CCN6CC[C@]43[C@@H]65)C2)C1	-1	nt	nt	nt	-52%[1.9 µM]	nt
CC(C)Oc1cccc(C(=O)NC(=S)Nc2ccc3c4c(cccc24)CC3)c1	?	11%	nt	-8%	-7%	nt
Cn1c(=O)c(C(=O)c2ccccc2)nc2ccccc21	2	-5%	-21%	0%	-15%[0.074 µM]	8%[38.3 µM]
CCOc1cc(/C=C(\C#N)C(=O)NCC2CCCO2)ccc1O (stereo not drawn)	4	-7%	?	28µM*	2%[10 µM]	24%
Cc1cc(O)c(C=Nc2cccc(Cl)c2)c(=O)o1	-5	25%	-8%	-4%	-24%	-4%
COc1ccc(OC)c(-c2cc(C3CCN(c4ncccc4[N+](=O)[O-])CC3)[nH]n2)c1	7	16%	14µM*	?	-1%	16%[38.3 µM]
C[C@@H]1C(=O)CC2C(C)(C)CCC[C@]2(C)[C@@]1(O)CCc1ccoc1 (stereo partly drawn)	nt	nt	-11%	?	-4%	16%
Cc1cccc(-n2cc(-c3ccccc3)c3c(N4CCOCC4)ncnc32)c1	nt	?	nt	18µM*	-143%	9%
COC(=O)CC1=COC(O)C2C(CO)=CC[C@@H]12 (stereo partly drawn)	nt	nt	nt	-3%[13.5 µM]	-51%[10 µM]	nt
SMILES	IMPase cell inh	HttQ103 aggreg	HPGD block	ALDH1A1 inh	HTT ATP protect	IMPase Li cell
Cc1ccc(S(=O)(=O)N(C)Cc2ccc(-c3nnc4n3CCC4)cc2)cc1	9	-9%	4.5µM*	-9%	-3%[10 µM]	-9%[38.3 µM]
COc1ccc(C(=O)N2CCN(Cc3ccc4c(c3)OCO4)CC2)cc1[N+](=O)[O-]	nt	?	nt	1.6µM*	-10%	8%
CC(=O)Oc1ccc(N2C(=O)CCC2=O)cc1	-9	-14%	-10%	-4%	-18%	9%[38.3 µM]
O=C(CSc1nc2c(sc3ccccc32)c(=O)n1Cc1ccccc1)NCC1CCCO1 (stereo not drawn)	-14	8%[9.22 µM]	-20%	0%	8%	17%[38.3 µM]
Cc1nn(-c2cccc(Cl)c2)c2c1C(c1cccnc1)C(C#N)=C(N)O2 (stereo not drawn)	4	?	-20%	7.9µM*	-8%[10 µM]	-5%[38.3 µM]
COc1cccc([C@H]2Oc3ccc(OC)cc3/C(=N\O[C@@H]3O[C@H](COC(C)=O)[C@H](OC(C)=O)[C@H](OC(C)=O)[C@H]3OC(C)=O)[C@@H]2O)c1	nt	nt	nt	?	-6%[10 µM]	nt
COCC(C)NC(=O)CCS(=O)(=O)c1nc(-c2ccc(OC)cc2)cc(C(F)(F)F)n1 (stereo not drawn)	6	?	-26%	-9%	-23%[1.9 µM]	-1%[38.3 µM]
S=C(c1ccc(-c2ccc(Cl)cc2Cl)o1)N1CCCC1	nt	1%[9.22 µM]	nt	4µM*	-25%[10 µM]	nt
S=C(c1cn(CCOc2cccc3ccccc23)c2ccccc12)N1CCCC1	nt	?	-11%	28µM*	nt	3%
CNc1ccc(Br)cc(C(=O)/C=C/c2cccc(OC)c2)c1=O	10	-17%	7.9µM*	14µM*	-11%[1.9 µM]	13%
Nc1ncnc2c1nc(Sc1ccc(Cl)cc1)n2[C@@H]1O[C@H]2COP(=O)(O)O[C@@H]2[C@H]1O	?	nt	nt	nt	-17%[1.9 µM]	nt
COc1ccccc1NC(CC(=O)c1ccccc1)C(=O)OCC(=O)c1ccc(Br)cc1 (stereo not drawn)	nt	-11%	-10%	?	-16%[10 µM]	6%
Cc1ccc(NC(=O)Cn2cccc2)c(C)c1	-2	22%	2.2µM*	-1%	-4%	11%[38.3 µM]
O=C(NC1CCCCCCC1)c1ccc2c(c1)OCO2	10	-14%	16µM*	-1%	-5%[10 µM]	20%[38.3 µM]
COc1ccc(S(=O)(=O)NCCOc2ccccc2)cc1OC	-10	3%	-9%	0%	2%[0.074 µM]	21%[38.3 µM]
O=S(=O)(Nc1ccc(N=Nc2ccc(O)c3ccccc23)cc1)c1ccccc1	nt	-16%	32µM*	-1%	-7%[10 µM]	20%
CC(C)OC(=O)[C@@H]1CC[C@H](C)[C@@H](CCCC=O)O1	nt	nt	-9%	1%	nt	-14%
C/C(=N\NC(N)=S)C1C2C3CC4C5CC(C42)C1C53 (stereo not drawn)	nt	-24%	nt	?	11µM*	-3%
CCC1(c2ccc(Cl)cc2)NC(=S)N(c2ccc(C)cc2)N1 (stereo not drawn)	nt	25%	?	28µM*	nt	-4%
COc1ccc(OC)c(-n2cnc3cc(C(=O)O)ccc32)c1	0	4%	16µM*	5%	-8%	14%[38.3 µM]
CC(C)CC(=O)Nc1nnc(SCC(=O)Nc2ccc(F)cc2)s1	nt	26%	nt	11%	-3%[10 µM]	7%
